# Values joined by “and” are separate entries in the source; they are usually repeats but may differ in a detail not shown here. Identical values can stand only once. Inconclusive results are not listed. Where a call stands in place of a potency, no number is given. Active and inactive are the calls of the source. Unless noted, calls come from the whole dose curve; as a rule, active = well fitted curve in the direction sought with a large enough effect; inconclusive = small, poorly fitted or top-dose-only effect, or another doubt; inactive = no such curve, though single readings can be large; an effect the other way counts as inactive or inconclusive.
# Assays:
# [1] = molecular target: Calcium and integrin-binding protein 1 (Homo sapiens) (UniProt Q99828); test: Primary qHTS for Identification of Calcium Integrin Binding Protein 1 (CIB1) Competitor (AID 1508620);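 note: GST tagged CIB1 binding a fluorescein labelled alphaIIb integrin peptide tracer; top concentration of the series differs between compounds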
# Calcium and integrin-binding protein 1 (Homo sapiens), sequence (Q99828 whole entry, looked up): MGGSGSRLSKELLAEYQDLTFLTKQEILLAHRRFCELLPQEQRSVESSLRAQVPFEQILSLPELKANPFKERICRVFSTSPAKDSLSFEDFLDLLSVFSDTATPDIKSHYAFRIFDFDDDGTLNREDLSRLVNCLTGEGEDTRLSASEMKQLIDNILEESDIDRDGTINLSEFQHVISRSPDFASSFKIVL
# Method in brief: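 CIB1-GST (1 uM final) and compound incubated 15 min at room temperature before adding FITC-alphaIIb peptide tracer (100 nM final). Competition for binding read by fluorescence polarization (ex 480, em 540) after another 15 min at room temperature.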
# [2] = Primary qHTS for inhibitors of nuclear receptor binding SET domain protein 2 (NSD2) in an isogenic RCH-ACV NSD2 p.E1099K mutant (9B) (AID 1645876); note: nearly all actives have a fitted effect of over 70% in size; note: potency is the fitted concentration of half-maximal effect
# [3] = Primary qHTS for inhibitors of nuclear receptor binding SET domain protein 2 (NSD2) in an RCH-ACV wild type WT cells (2C) (AID 1645877); note: nearly all actives have a fitted effect of over 70% in size; note: potency is the fitted concentration of half-maximal effect
# [4] = molecular target: Cytochrome P450 2D6 (Homo sapiens) (UniProt P10635); test: Cytochrome P450 family 2 subfamily D member 6 (CYP2D6) small molecule antagonists: luciferase biochemical (cell-free) qHTS assay (AID 1645840; active = well fitted curve in the direction sought with a large enough effect in the repeat runs; an effect the other way counts as inactive or inconclusive; note: potency is the fitted concentration of half-maximal effect; nearly all actives have a fitted effect of over 55% in size)
# Cytochrome P450 2D6 (Homo sapiens), sequence (P10635 whole entry, looked up): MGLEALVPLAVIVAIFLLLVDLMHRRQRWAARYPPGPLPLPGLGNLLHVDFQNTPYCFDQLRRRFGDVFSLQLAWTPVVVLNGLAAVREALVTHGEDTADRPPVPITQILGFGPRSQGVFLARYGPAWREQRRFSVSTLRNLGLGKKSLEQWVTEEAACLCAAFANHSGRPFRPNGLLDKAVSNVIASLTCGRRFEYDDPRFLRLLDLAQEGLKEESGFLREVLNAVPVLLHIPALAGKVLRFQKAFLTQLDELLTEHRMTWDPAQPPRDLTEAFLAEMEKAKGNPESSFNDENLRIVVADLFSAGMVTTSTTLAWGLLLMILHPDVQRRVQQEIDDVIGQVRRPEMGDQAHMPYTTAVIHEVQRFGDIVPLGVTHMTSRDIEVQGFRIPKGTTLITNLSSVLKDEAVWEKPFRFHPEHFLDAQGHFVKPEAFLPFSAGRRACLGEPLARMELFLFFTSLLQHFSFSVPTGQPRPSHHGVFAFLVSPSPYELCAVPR
# Method in brief: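 P450-Glo CYP2D6 system: proluciferin substrate converted by enzyme to luciferin, read by luminescence proportional to activity. Enzyme-substrate mix with compound 10 min at room temperature, then NADPH regeneration 1 h before detection reagent.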
# [5] = molecular target: Cytochrome P450 2C9 (Homo sapiens) (UniProt P11712); test: Cytochrome P450 family 2 subfamily C member 9 (CYP2C9) small molecule antagonists: luciferase biochemical (cell-free) qHTS assay (AID 1645842; active = well fitted curve in the direction sought with a large enough effect in the repeat runs; an effect the other way counts as inactive or inconclusive; note: nearly all actives have a fitted effect of over 55% in size; note: potency is the fitted concentration of half-maximal effect)
# Cytochrome P450 2C9 (Homo sapiens), sequence (P11712 whole entry, looked up): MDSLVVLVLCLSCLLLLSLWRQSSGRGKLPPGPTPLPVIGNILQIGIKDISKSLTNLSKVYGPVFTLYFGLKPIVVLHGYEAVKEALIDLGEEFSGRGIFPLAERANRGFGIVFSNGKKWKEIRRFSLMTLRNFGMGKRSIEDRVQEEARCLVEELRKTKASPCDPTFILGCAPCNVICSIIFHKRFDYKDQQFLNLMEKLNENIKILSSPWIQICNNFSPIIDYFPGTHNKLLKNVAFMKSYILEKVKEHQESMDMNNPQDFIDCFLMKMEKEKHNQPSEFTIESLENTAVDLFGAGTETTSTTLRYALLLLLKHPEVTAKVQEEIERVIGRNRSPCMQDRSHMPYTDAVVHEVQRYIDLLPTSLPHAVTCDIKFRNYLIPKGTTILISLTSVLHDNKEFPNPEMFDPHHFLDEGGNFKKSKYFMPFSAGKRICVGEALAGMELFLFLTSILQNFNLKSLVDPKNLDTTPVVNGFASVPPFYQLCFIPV
# Method in brief: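 P450-Glo CYP2C9 system: proluciferin substrate with enzyme in mix containing 0.4% BSA, 10 min at room temperature, then NADPH regeneration solution added and incubated 1 h at 37C. Detection reagent stopped reaction; luminescence read after 20 min as RLU.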
# [6] = Primary qHTS for small molecule stabilizers of the endoplasmic reticulum resident proteome: Secreted ER Calcium Modulated Protein (SERCaMP) assay (AID 1508630)
# Method in brief: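 The SH-SY5Y reporter protocol was run at 3 concentrations up to 38.3 uM (primary) or 11 concentrations (follow-up): 16 h compound, 100 nM thapsigargin for 4 h, then extracellular luciferase luminescence.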
# [7] = molecular target: N-terminal Xaa-Pro-Lys N-methyltransferase 1 (Homo sapiens) (UniProt Q9BV86); test: Confirmatory qHTS for Inhibitors of N-terminal methyltransferase 1 (NTMT1): MTaseGlo Assay (AID 1645874); note: potency is the fitted concentration of half-maximal effect; nearly all actives have a fitted effect of over 65% in size
# N-terminal Xaa-Pro-Lys N-methyltransferase 1 (Homo sapiens), sequence (Q9BV86 whole entry, looked up): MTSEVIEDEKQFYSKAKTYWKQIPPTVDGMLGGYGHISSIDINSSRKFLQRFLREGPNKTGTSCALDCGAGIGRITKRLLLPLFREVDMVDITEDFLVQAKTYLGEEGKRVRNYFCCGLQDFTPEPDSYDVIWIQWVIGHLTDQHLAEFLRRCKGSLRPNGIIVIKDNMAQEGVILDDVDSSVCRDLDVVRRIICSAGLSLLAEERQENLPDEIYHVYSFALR
# Method in brief: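 MTase-Glo luminescence measured SAH formed by 125 nM NTMT1 from 100 uM SAM and 1 uM SPKRIA peptide over 30 min at room temperature, following 15 min compound preincubation. Percent inhibition against no-enzyme and DMSO controls gave 4-parameter Hill fits.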
# [8] = molecular target: Rap guanine nucleotide exchange factor 3 (Homo sapiens) (UniProt O95398); test: Confirmatory qHTS for antagonist of cAMP-regulated guanine nucleotide exchange factor 3 (EPAC1) (AID 1645880); note: nearly all actives have a fitted effect of over 55% in size
# Rap guanine nucleotide exchange factor 3 (Homo sapiens), sequence (O95398 whole entry, looked up): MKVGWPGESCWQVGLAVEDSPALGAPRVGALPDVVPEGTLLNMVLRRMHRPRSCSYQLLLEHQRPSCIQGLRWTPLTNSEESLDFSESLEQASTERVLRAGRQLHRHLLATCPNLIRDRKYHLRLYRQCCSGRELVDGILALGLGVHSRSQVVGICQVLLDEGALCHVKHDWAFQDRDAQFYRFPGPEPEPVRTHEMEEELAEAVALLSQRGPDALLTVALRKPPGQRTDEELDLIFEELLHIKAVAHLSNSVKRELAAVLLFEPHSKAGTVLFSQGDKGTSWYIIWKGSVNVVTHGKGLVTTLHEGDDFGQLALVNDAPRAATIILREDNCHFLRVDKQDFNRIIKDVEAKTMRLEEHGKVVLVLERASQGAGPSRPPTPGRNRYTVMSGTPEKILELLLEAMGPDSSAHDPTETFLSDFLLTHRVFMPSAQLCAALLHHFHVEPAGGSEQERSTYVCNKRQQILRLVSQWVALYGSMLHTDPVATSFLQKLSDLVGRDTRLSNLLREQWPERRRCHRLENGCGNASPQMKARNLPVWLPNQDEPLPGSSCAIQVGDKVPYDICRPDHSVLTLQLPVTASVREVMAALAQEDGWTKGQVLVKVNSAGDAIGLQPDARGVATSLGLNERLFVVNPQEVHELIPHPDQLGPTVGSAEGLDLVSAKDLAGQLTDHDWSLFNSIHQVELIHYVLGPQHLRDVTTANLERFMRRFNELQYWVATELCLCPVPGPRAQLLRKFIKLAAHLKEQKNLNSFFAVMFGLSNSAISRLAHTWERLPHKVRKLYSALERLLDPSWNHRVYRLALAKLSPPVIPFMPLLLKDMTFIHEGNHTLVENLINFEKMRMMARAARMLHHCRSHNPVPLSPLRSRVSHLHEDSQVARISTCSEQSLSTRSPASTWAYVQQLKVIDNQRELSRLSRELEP
# Method in brief: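 Released BODIPY-GDP fluoresces less than Rap1-bound BODIPY-GDP; the signal is followed at 480/540 nm at 5-min intervals over 30 min, after 5 min at room temperature. Reactions contain 100 nM EPAC1, 250 nM RAP1B-BODIPY-GDP and 50 uM GDP; results are normalized to ATA and DMSO.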
smiles,measurement,setting,value
N#Cc1ccc(NC(=O)Nc2ccccc2Br)c2n[nH]nc12,Potency,[1],inactive
same,Potency,[2],inactive
same,Potency,[3],inactive
COc1ccc2cc(-c3nc(-c4ccc(S(C)=O)cc4)[nH]c3-c3ccncc3)ccc2c1 (stereo unspecified),Potency,[1],inactive
same,Potency,[4],3.38 µM (active)
same,Potency,[5],3.38 µM (active)
same,Potency,[2],23.5 µM (active) and 20.5 µM (active)
same,Potency,[3],26.3 µM (active) and 20.5 µM (active)
COc1ccc(C2CC(c3ccccc3)=NN2c2ccc(S(N)(=O)=O)cc2)cc1 (stereo unspecified),Potency,[1],inactive
same,Potency,[5],6.74 µM (active)
Oc1ccc(C2=Cc3ccc(O)cc3OC2)cc1,Potency,[1],inactive
same,Potency,[6],inactive
same,Potency,[2],1.18 µM (active)
same,Potency,[3],1.32 µM (active)
CC(=O)N(C)C1(c2ccccc2)CCN(CCC[C@]2(c3ccc(Cl)c(Cl)c3)CCCN(C(=O)c3ccccc3)C2)CC1,Potency,[1],inactive
same,Potency,[6],inactive
same,Potency,[2],7.28 µM (active)
same,Potency,[3],5.78 µM (active)
CN(C[C@@H]1COCCO1)S(=O)(=O)Nc1ccc2ccc3ncc(-c4cnn(C)c4)cc3c(=O)c2c1,Potency,[1],inactive
same,Potency,[5],0.477 µM (active)
same,Potency,[2],5.15 µM (active)
same,Potency,[3],6.49 µM (active)
CN(C)Cc1cccc(N=C(c2ccccc2)c2c(O)[nH]c3cc(C(=O)N(C)C)ccc23)c1,Potency,[1],inactive
same,Potency,[6],inactive
same,Potency,[2],16.6 µM (active)
same,Potency,[3],14.8 µM (active)
CC(C)(C(=O)NCC(F)(F)C(F)(F)F)C(=O)N[C@@H]1C(=O)Nc2ccccc2-c2ccccc21,Potency,[1],inactive
same,Potency,[6],inactive
same,Potency,[3],inactive
O=C1C(Cl)=C(NCCN2CCOCC2)C(=O)c2ncccc21,Potency,[1],inactive
same,Potency,[6],inactive
same,Potency,[2],7.42 µM (active)
same,Potency,[3],3.32 µM (active)
O=C(O)c1cc(O)c2c(c1)C(=O)c1cccc(O)c1C2=O,Potency,[6],inactive
same,Potency,[2],inactive
same,Potency,[3],inactive
COc1cccc([C@@H](C)NCCCc2ccccc2Cl)c1,Potency,[1],inactive
same,Potency,[2],18.6 µM (active)
same,Potency,[3],18.6 µM (active)
NC1CCC(Nc2nc(Nc3ccc(C(=O)N4CCCCC4)cc3)c3ncn(-c4cccc(F)c4)c3n2)CC1 (stereo unspecified),Potency,[1],inactive
same,Potency,[6],inactive
same,Potency,[2],1.84 µM (active)
same,Potency,[3],2.06 µM (active)
COc1ccc(C2Sc3ccccc3N(CCN(C)C)C(=O)C2OC(C)=O)cc1 (stereo unspecified),Potency,[1],inactive
same,Potency,[2],inactive
same,Potency,[3],inactive
Oc1ccc(C2CCN(c3ccnc4ccccc34)CC2)cc1O,Potency,[1],inactive
same,Potency,[2],13.2 µM (active)
same,Potency,[3],11.8 µM (active)
O=c1cc(-c2ccccc2)oc2cc(O)cc(O)c12,Potency,[1],inactive
same,Potency,[2],16.6 µM (active)
same,Potency,[3],16.6 µM (active)
O=C(O)c1ccc(-c2c[nH]c3ncc(-c4ccccc4)cc23)cc1C1CCCC1,Potency,[1],inactive
same,Potency,[2],inactive
same,Potency,[3],18.6 µM (active)
C[C@@H]1CCN(C(=O)CC#N)C[C@H]1N(C)c1ncnc2[nH]ccc12,Potency,[1],inactive
same,Potency,[5],inactive
Cc1cc(OCCCc2c(C(=O)O)n(Cc3cccnc3)c3c(-c4c(COc5ccc(N6CCN([S+](C)(=O)[O-])CC6)cc5)nn(C)c4C)cccc23)cc(C)c1Cl,Potency,[6],inactive
Cc1cccc(Nc2nc(-c3ccncc3)cs2)c1,Potency,[1],inactive
same,Potency,[4],0.849 µM (active)
same,Potency,[5],0.268 µM (active)
same,Potency,[7],2.82 µM (active)
same,Potency,[2],10.3 µM (active) and 11.8 µM (active)
same,Potency,[3],10.3 µM (active) and 13.2 µM (active)
CCNc1cc(NC2CCC(O)CC2)nc(Nc2ccc3c(ccn3Cc3ccccc3)c2)n1 (stereo unspecified),Potency,[1],inactive
same,Potency,[3],3.32 µM (active)
Cc1ccc(F)c(NC(=O)Nc2ccc(-c3cccc4[nH]nc(N)c34)cc2)c1,Potency,[1],inactive
same,Potency,[2],10.5 µM (active)
same,Potency,[3],8.33 µM (active)
O=C(Nc1cc(Cl)cc2c1[nH]c1cnccc12)c1cccnc1,Potency,[1],inactive
same,Potency,[2],inactive
same,Potency,[3],inactive
NC(=O)c1ccc2nc(-c3ccc(Oc4ccc(Cl)cc4)cc3)[nH]c2c1,Potency,[1],inactive
same,Potency,[2],14.5 µM (active) and 23.1 µM (active)
same,Potency,[3],16.6 µM (active) and 16.4 µM (active)
NS(=O)(=O)c1cccc2c1C(=O)c1cccc(O)c1C2=O,Potency,[1],inactive
same,Potency,[2],1.66 µM (active)
same,Potency,[3],0.742 µM (active)
COc1cc2nc(-c3ccc(N4CCN(C)CC4)cc3)nc(NCCN3CCOCC3)c2cc1OC,Potency,[1],inactive
same,Potency,[2],1.86 µM (active)
same,Potency,[3],2.09 µM (active)
COc1ccc(-c2cc(=O)c3c(O)cc(O)cc3o2)cc1O,Potency,[6],inactive
same,Potency,[2],11.8 µM (active)
same,Potency,[3],14.8 µM (active)
NS(=O)(=O)c1ccc(NC2=CC(=O)c3ccccc3C2=O)cc1,Potency,[1],inactive
same,Potency,[6],inactive
same,Potency,[2],inactive
same,Potency,[3],inactive
c1ccc2c(Cc3c[nH]c4ccccc34)c[nH]c2c1,Potency,[1],inactive
same,Potency,[6],inactive
same,outcome,[8],inactive
